Like-named read-outs stand apart in the source and are kept apart here.
How the values were obtained:
Parameters in all cases: species or system human, MV4-11 + K-562 + COLO205 + SK-N-BE2 + OVCAR-8
CDC42BPA = settings: read-out: apparent Kd, n = 1
CDC42BPB = settings: read-out: apparent Kd, n = 1
CHEK1 = settings: read-out: apparent Kd; compound concentrations:100 nM and 1000 nM (sheet 'Samples'); n = 1
GSK3A = settings: read-out: apparent Kd; compound concentrations:100 nM and 1000 nM (sheet 'Samples'); n = 1
LATS1 = settings: read-out: apparent Kd, n = 1
MELK = settings: read-out: apparent Kd; compound concentrations:100 nM and 1000 nM (sheet 'Samples'); n = 1
PIM1 = settings: read-out: apparent Kd; compound concentrations:100 nM and 1000 nM (sheet 'Samples'); n = 1
PKN1 = settings: read-out: apparent Kd, n = 1
PKN2 = settings: read-out: apparent Kd, n = 1
PRKCA = settings: read-out: apparent Kd, n = 1
PRKCB = settings: read-out: apparent Kd; compound concentrations:100 nM and 1000 nM (sheet 'Samples'); n = 1
PRKCD = settings: read-out: apparent Kd, n = 1
PRKCI = settings: read-out: apparent Kd; compound concentrations:100 nM and 1000 nM (sheet 'Samples'); n = 1
PRKCZ = settings: read-out: apparent Kd; compound concentrations:100 nM and 1000 nM (sheet 'Samples'); n = 1
PRKG1 = settings: read-out: apparent Kd, n = 1
PRKX = settings: read-out: apparent Kd, n = 1
ROCK2 = settings: read-out: apparent Kd, n = 1
RPS6KA5 = settings: read-out: apparent Kd; compound concentrations:100 nM and 1000 nM (sheet 'Samples'); n = 1
RPS6KB1 = settings: read-out: apparent Kd; compound concentrations:100 nM and 1000 nM (sheet 'Samples'); n = 1
CAMK4 = settings: read-out: apparent Kd; compound concentrations:100 nM and 1000 nM (sheet 'Samples'); n = 1
CDK10 = settings: read-out: apparent Kd; compound concentrations:100 nM and 1000 nM (sheet 'Samples'); n = 1
CDK6 = settings: read-out: apparent Kd; compound concentrations:100 nM and 1000 nM (sheet 'Samples'); n = 1
HSP90B1 = settings: read-out: apparent Kd; compound concentrations:100 nM and 1000 nM (sheet 'Samples'); n = 1
MAPK9 = settings: read-out: apparent Kd; compound concentrations:100 nM and 1000 nM (sheet 'Samples'); n = 1
CDC42BPG = settings: read-out: apparent Kd; compound concentrations: 100 nM and 1000 nM (sheet 'Samples'), CATDS: 0.24390813090815999; n = 1
PRKACA = settings: read-out: apparent Kd; compound concentrations: 100 nM and 1000 nM (sheet 'Samples'), CATDS: 0.118024991958308; n = 1
PRKACB = settings: read-out: apparent Kd; compound concentrations: 100 nM and 1000 nM (sheet 'Samples'), CATDS: 8.0327411283578495E-2; n = 1
ROCK1 = settings: read-out: apparent Kd; compound concentrations: 100 nM and 1000 nM (sheet 'Samples'), CATDS: 0.14218227493934099; n = 1
TP53RK = settings: read-out: apparent Kd; compound concentrations: 100 nM and 1000 nM (sheet 'Samples'), CATDS: 4.1650793572711099E-2; n = 1
[1] = compound concentrations:100 nM and 1000 nM (sheet 'Samples')

## CCn1c(-c2nonc2N)nc2cncc(CNC3CCNCC3)c21 [SB-747651A]
CDC42BPA; [1]
  potency estimated from few doses: 1740 nM
CDC42BPB; [1]
  potency estimated from few doses: 1900 nM
CHEK1
  potency estimated from few doses: 2160 nM
GSK3A
  potency estimated from few doses: 1100 nM
LATS1; [1]
  potency estimated from few doses: 782 nM
MELK
  potency estimated from few doses: 655 nM
PIM1
  potency estimated from few doses: 1120 nM
PKN1; [1]
  potency estimated from few doses: 40 nM
PKN2; [1]
  potency estimated from few doses: 94.5 nM
PRKCA; [1]
  potency estimated from few doses: 197 nM
PRKCB
  potency estimated from few doses: 153 nM
PRKCD; [1]
  potency estimated from few doses: 632 nM
PRKCI
  potency estimated from few doses: 1480 nM
PRKCZ
  potency estimated from few doses: 2000 nM
PRKG1; [1]
  potency estimated from few doses: 702 nM
PRKX; [1]
  potency estimated from few doses: 1590 nM
ROCK2; [1]
  potency estimated from few doses: 36.2 nM
RPS6KA5
  potency estimated from few doses: 96.1 nM
RPS6KB1
  potency estimated from few doses: 22.2 nM

## FC(F)(F)c1cc(Nc2nccc(-c3c(-c4ccc(Cl)cc4)nn4ncccc34)n2)ccc1Cl [GW829351X]
CAMK4
  potency estimated from few doses: 2170 nM
CDK10
  potency estimated from few doses: 1110 nM
CDK6
  potency estimated from few doses: 1600 nM
HSP90B1
  potency estimated from few doses: 114 nM
MAPK9
  potency estimated from few doses: 1950 nM

## NCCC(NC(=O)c1cc(Br)c(-c2ccnc3[nH]ccc23)s1)c1ccccc1.NCCC(NC(=O)c1cc(Br)c(-c2ccnc3[nH]ccc23)s1)c1ccccc1.O=C(O)C(F)(F)F.O=C(O)C(F)(F)F (stereo not drawn) [GSK1307810A]
CDC42BPA; compound concentrations: 100 nM and 1000 nM (sheet 'Samples'), CATDS: 7.0311293069570804E-2
  potency estimated from few doses: 227 nM
CDC42BPB; compound concentrations: 100 nM and 1000 nM (sheet 'Samples'), CATDS: 0.16933732506395899
  potency estimated from few doses: 30.4 nM
CDC42BPG
  potency estimated from few doses: 17.2 nM
LATS1; compound concentrations: 100 nM and 1000 nM (sheet 'Samples'), CATDS: 4.6540265787969097E-2
  potency estimated from few doses: 1110 nM
PKN1; compound concentrations: 100 nM and 1000 nM (sheet 'Samples'), CATDS: 4.7667379026866498E-2
  potency estimated from few doses: 988 nM
PKN2; compound concentrations: 100 nM and 1000 nM (sheet 'Samples'), CATDS: 4.4394319464929097E-2
  potency estimated from few doses: 1410 nM
PRKACA
  potency estimated from few doses: 60.2 nM
PRKACB
  potency estimated from few doses: 153 nM
PRKCA; compound concentrations: 100 nM and 1000 nM (sheet 'Samples'), CATDS: 4.1587552070859297E-2
  potency estimated from few doses: 2070 nM
PRKCD; compound concentrations: 100 nM and 1000 nM (sheet 'Samples'), CATDS: 4.48878810193531E-2
  potency estimated from few doses: 1330 nM
PRKG1; compound concentrations: 100 nM and 1000 nM (sheet 'Samples'), CATDS: 6.8591269035778196E-2
  potency estimated from few doses: 245 nM
PRKX; compound concentrations: 100 nM and 1000 nM (sheet 'Samples'), CATDS: 6.1188840569936599E-2
  potency estimated from few doses: 360 nM
ROCK1
  potency estimated from few doses: 41.6 nM
ROCK2; compound concentrations: 100 nM and 1000 nM (sheet 'Samples'), CATDS: 0.152164814838194
  potency estimated from few doses: 36.7 nM
TP53RK
  potency estimated from few doses: 2050 nM
